From PubChem BioAssay
SW480 rereplic: DNA re-replication induction in SW480 cells; SW480 DNA re-replication, Hoechst DNA content imaging, 48 h; 340,000 compounds, 1.8% hits; AID 624297; Potency, µM (highest dose often 46.1 µM), for inactives: at the highest dose re-replication activation, actives largely listed as activators; also: potency is read from the fitted curve at half-maximal effect; % of control where 0% means no effect; nearly all actives have a fitted effect of over 55% in size
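Compounds, transferred as 23 nL by pin tool, were incubated with cells for 48 hr; DNA content per nucleus was then quantified by Hoechst staining and fluorescence plate imaging.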
Giardia killer: kills Giardia lamblia; Giardia lamblia trophozoite viability; activity change, % at 7.66 µM, hits read low; 340,000 compounds, 0.15% hits; in the data active = activity change below about -80%; inconclusive = between about -30% and that limit;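 also: parasites exposed to compound for two days anaerobically before the ATP read; % is scaled to controls: 0 for no effect and ±100 for the full control effect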
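Anaerobic 48 hrs incubation at 37 deg C of 100 trophozoites/well with test compounds; ATPLite 1-Step luminescence, 15-30 min RT, reports cellular ATP as viability.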
uPA surface inh: blocks generation of uPA at the cell surface | 330,000 compounds, 0.31% hits | cell surface uPA generation assay, qHTS | Potency, µM (series often up to 38.3 µM), for inactives: at the highest dose activity change, negative = inhibition, usual class: inhibitors; active = well fitted inhibition curve with a large enough effect; inconclusive = small, poorly fitted or top-dose-only effect; inactive = no such curve, though single readings can be large or run the other way; tested in mouse RAW 264.7 cells; also: potency is read from the fitted curve at half-maximal effect; % is scaled to controls: 0 for no effect and ±100 for the full control effect; nearly all actives have a fitted effect of over 55% in size
MCF10A rereplic: induces DNA re-replication in MCF 10a normal breast cells; 350,000 compounds, 2.9% hits; Potency, µM (series often up to 46.1 µM), inactives show at the top dose activity, positive = re-replication, usual class: activators; MCF 10A DNA re-replication, Hoechst nuclear intensity, 48 h; also: potency is read from the fitted curve at half-maximal effect; % of control where 0% means no effect; nearly all actives have a fitted effect of over 50% in size
* marks the source's active call; other numbers are inactive results; [ ] = remark or other dose. This is a sample that favours compounds with a hit; in the whole collection about 4.3% have one here. Unless noted, calls follow the shape of the dose curve; as a rule, active = well fitted activation curve with a large enough effect; inconclusive = small, poorly fitted or top-dose-only effect; inactive = no such curve, though single readings can be large or run the other way.

COc1cc(C(=O)NNC(=O)CNC(=O)C2CCCCC2)ccc1OC(C)C was read as SW480 rereplic 2%, Giardia killer 53, uPA surface inh 1% and MCF10A rereplic -1%.
For CCN1CCCC1CN(Cc1cc2ccc(C)cc2[nH]c1=O)C(=S)Nc1ccc(F)cc1 (stereo unspecified) the results were SW480 rereplic -5%, Giardia killer 9, uPA surface inh 9% and MCF10A rereplic 6.5µM*.
For CCSC1(SCC)N=C(N)C2(C#N)C(c3ccc(OC)c(OC)c3OC)C12C#N (stereo unspecified) the results were SW480 rereplic inconclusive, Giardia killer -7, uPA surface inh -16% and MCF10A rereplic 9.2µM*.
For O=C(/C=C/c1ccc2c(c1)OCO2)NCCSCc1c(Cl)cccc1Cl the results were SW480 rereplic -7%, Giardia killer 10, uPA surface inh -2% and MCF10A rereplic 9.2µM*.
Screening O=C(CCN1C(=O)/C(=C/c2ccccc2Cl)SC1=S)N1CCCC1 returned SW480 rereplic 15µM*, Giardia killer 4, uPA surface inh -2% and MCF10A rereplic inconclusive.
`COc1ccc(C2=NN(CC(=O)NCc3ccco3)C(=O)CC2)cc1` gave SW480 rereplic -10%, Giardia killer 10, uPA surface inh 0% and MCF10A rereplic -2%.
Screening CCC1(c2ccc(F)cc2)NC(=O)N(CC(=O)NC2CCCCCC2)C1=O (stereo unspecified) returned SW480 rereplic 4%, Giardia killer -20, uPA surface inh 0% and MCF10A rereplic 3%.
CCOC(=O)C1(C)NC(c2cccs2)C2C(=O)N(c3ccc(OC)cc3)C(=O)C21 (stereo unspecified) was read as SW480 rereplic inconclusive, Giardia killer 14, uPA surface inh 1% and MCF10A rereplic 18µM*.
CCN(C(=O)COC(=O)c1ccc(=O)n(Cc2ccccc2)n1)C1CCCCC1 was read as SW480 rereplic -14%, Giardia killer 2, uPA surface inh 4% and MCF10A rereplic -7%.
`COc1ccc(Nc2c[nH]c(=O)[nH]c2=O)cc1` gave SW480 rereplic 0%, Giardia killer -12, uPA surface inh 4% and MCF10A rereplic 0%.
Screening Cn1cc(C(=O)N/N=C/c2c(O)ccc3ccccc23)ccc1=O returned SW480 rereplic -7%, Giardia killer -1, uPA surface inh inconclusive and MCF10A rereplic 26µM*.
`COc1ccccc1N1CCN(C(=O)/C=C/c2ccc(C)cc2)CC1` gave SW480 rereplic 3%, Giardia killer 7, uPA surface inh 21% and MCF10A rereplic 23µM*.
`COC(=O)Cc1cc(C)cc2c(=O)cc(-c3ccoc3)oc12` gave SW480 rereplic 22%, Giardia killer -1, uPA surface inh -7% and MCF10A rereplic -6%.
For COc1ccc(C2CC(c3ccccc3)=NN2c2ccc(Cl)c(C(=O)O)c2)cc1 (stereo unspecified) the results were SW480 rereplic inconclusive, Giardia killer -21, uPA surface inh 5% and MCF10A rereplic 8.2µM*.
For CC(C)(C)n1nc2c(c1NC(=O)COc1ccc(F)cc1)CS(=O)(=O)C2 the results were SW480 rereplic 12%, Giardia killer -9, uPA surface inh -2% and MCF10A rereplic 1%.
`CC(C)(C)C(=O)/C(=C/c1ccncc1)n1cncn1` gave SW480 rereplic inconclusive, Giardia killer 3, uPA surface inh inconclusive and MCF10A rereplic inconclusive.
Screening CCOC(=O)NC(C(Cl)(Cl)Cl)S(=O)(=O)c1ccccc1 (stereo unspecified) returned SW480 rereplic inconclusive, Giardia killer 5, uPA surface inh -14% and MCF10A rereplic inconclusive.
Cc1cc(NC(=O)COC(=O)c2cc([N+](=O)[O-])ccc2N2CCOCC2)ccc1Br was read as SW480 rereplic inconclusive, Giardia killer -10, uPA surface inh -5% and MCF10A rereplic inconclusive.
CCn1c(SC)nc2c(c1=O)SC(C)C2 (stereo unspecified) was read as SW480 rereplic -17%, Giardia killer 13, uPA surface inh -6% and MCF10A rereplic 21µM*.
O=C(NNc1ccccc1)C(CCO)C(=O)NNc1ccccc1 was read as SW480 rereplic inconclusive, Giardia killer -3, uPA surface inh 1% and MCF10A rereplic 12µM*.
For COc1ccc2c(c1)c1c(c(=O)n(-c3ccc(OC)c(OC)c3)c(=O)n1Cc1ccccc1C)n2C the results were Giardia killer -2.
Nc1ccccc1C#CC(=O)c1ccccc1 was read as SW480 rereplic inconclusive, Giardia killer 14, uPA surface inh inconclusive and MCF10A rereplic 8.2µM*.
`Cc1oc(C)c2c(=O)ccc3c(c12)OC(N)=C(C#N)C3c1ccccc1` (stereo unspecified) gave SW480 rereplic -1%, Giardia killer 0, uPA surface inh -7% and MCF10A rereplic inconclusive.
C=C(NC(=O)C(=C)NC(=O)c1csc(C2=N[C@@H]3c4csc(n4)[C@@H]4NC(=O)c5csc(n5)[C@@H]([C@](C)(O)[C@H](C)O)NC(=O)[C@@H]5CSC(=N5)/C(=C/C)NC(=O)[C@@H]([C@H](C)O)NC(=O)c5csc(n5)[C@]3(CC2)NC(=O)[C@@H](C)NC(=O)C(=C)NC(=O)[C@@H](C)NC(=O)[C@@H]([C@@H](C)CC)N[C@H]2C=Cc3c([C@H](C)O)cc(nc3[C@@H]2O)C(=O)O[C@H]4C)n1)C(N)=O was read as SW480 rereplic 7.2µM* and MCF10A rereplic 8.1µM*.
CC(C)CCN1C(=O)c2cccc3c(N)ccc(c23)C1=O was read as SW480 rereplic 23µM*, Giardia killer 21, uPA surface inh 0% and MCF10A rereplic 15µM*.
`CCC(c1nc2ccccc2c(=O)n1-c1nc2ccccc2s1)N1C(=O)c2ccccc2C1=O` (stereo unspecified) gave SW480 rereplic 7.3µM*, Giardia killer -10, uPA surface inh 2% and MCF10A rereplic -50%.
`O=C(Nc1nc2ccccc2s1)c1ccccc1[N+](=O)[O-]` gave SW480 rereplic -24%, Giardia killer -8, uPA surface inh 6% and MCF10A rereplic 0.73µM*.
CCS(=O)(=O)c1ncc(Cl)c(C(=O)Nc2ccccc2OC)n1 was read as SW480 rereplic 2.9µM*, Giardia killer -14, uPA surface inh -12% and MCF10A rereplic 2.3µM*.
Screening COc1cccc(-c2cc(-c3cccnc3)nc(N)c2C#N)c1 returned SW480 rereplic inconclusive, Giardia killer 3, uPA surface inh -23% and MCF10A rereplic inconclusive.
For COc1ccc(-c2ccc([C@H]3[C@H]4C=CC[C@@H](C)[C@@H]4C(=O)N3Cc3ccccc3)c(F)c2)cc1 the results were SW480 rereplic inconclusive, Giardia killer 16, uPA surface inh inconclusive and MCF10A rereplic 13µM*.
`C#C[C@@]1(O)CC[C@@H]2[C@H]3CCC4=C/C(=N\O)CC[C@H]4[C@@H]3CC[C@]21CC` gave SW480 rereplic 18% and MCF10A rereplic inconclusive.
Screening O=C1/C(=C/c2ccccc2O)SC(=S)N1Cc1cccnc1 returned SW480 rereplic inconclusive, Giardia killer 14, uPA surface inh inconclusive and MCF10A rereplic 6.5µM*.
For O=[N+]([O-])c1cccc(-c2cn3ccccc3n2)c1 the results were SW480 rereplic -31%, Giardia killer -7, uPA surface inh -7% and MCF10A rereplic 3%.
For COC(=O)c1c(C(=O)OC)c(-c2cccc(Cl)c2)n2c1CS(=O)C2 (stereo unspecified) the results were SW480 rereplic -4%, Giardia killer -7, uPA surface inh -6% and MCF10A rereplic inconclusive.
NC(=S)N/N=C/c1ccc(-c2ccccc2)o1 was read as SW480 rereplic 22%, Giardia killer 10, uPA surface inh 13% and MCF10A rereplic 0.73µM*.
`CN(C(=O)c1cccc(NC(=O)Cc2ccc(NC(=O)C3CCN(C(=O)c4ccccc4)CC3)cc2)c1)C1CCCCC1` gave SW480 rereplic -1%[9.22 µM], Giardia killer -8, uPA surface inh 12% and MCF10A rereplic inconclusive.
